Source: ChEMBL document CHEMBL3988442, “University of Dundee, Small-Polar-MMV Screening Library” (2021)
For some assays here: Entries with a potency or affinity are not part of this list.

Legend:
Set-up in all cases: scale not given: direction of the effect not stated beside the values
[1] = target: Protein translocase subunit SecA (Escherichia coli (strain K12)) (UniProt P10408); assay: Assay to Identify E. coli SecA ATPase Inhibitors; format: functional; conditions: 30 µM
[2] = target: T1, Ubiquitin-activating enzyme e1, putative (Leishmania donovani (strain BPK282A1)) (UniProt E9BSI1); assay: Leishmania donovani Ubiquitin Activating Enzyme (LdE1); format: functional; conditions: 30 µM
T1 sequence (whole entry): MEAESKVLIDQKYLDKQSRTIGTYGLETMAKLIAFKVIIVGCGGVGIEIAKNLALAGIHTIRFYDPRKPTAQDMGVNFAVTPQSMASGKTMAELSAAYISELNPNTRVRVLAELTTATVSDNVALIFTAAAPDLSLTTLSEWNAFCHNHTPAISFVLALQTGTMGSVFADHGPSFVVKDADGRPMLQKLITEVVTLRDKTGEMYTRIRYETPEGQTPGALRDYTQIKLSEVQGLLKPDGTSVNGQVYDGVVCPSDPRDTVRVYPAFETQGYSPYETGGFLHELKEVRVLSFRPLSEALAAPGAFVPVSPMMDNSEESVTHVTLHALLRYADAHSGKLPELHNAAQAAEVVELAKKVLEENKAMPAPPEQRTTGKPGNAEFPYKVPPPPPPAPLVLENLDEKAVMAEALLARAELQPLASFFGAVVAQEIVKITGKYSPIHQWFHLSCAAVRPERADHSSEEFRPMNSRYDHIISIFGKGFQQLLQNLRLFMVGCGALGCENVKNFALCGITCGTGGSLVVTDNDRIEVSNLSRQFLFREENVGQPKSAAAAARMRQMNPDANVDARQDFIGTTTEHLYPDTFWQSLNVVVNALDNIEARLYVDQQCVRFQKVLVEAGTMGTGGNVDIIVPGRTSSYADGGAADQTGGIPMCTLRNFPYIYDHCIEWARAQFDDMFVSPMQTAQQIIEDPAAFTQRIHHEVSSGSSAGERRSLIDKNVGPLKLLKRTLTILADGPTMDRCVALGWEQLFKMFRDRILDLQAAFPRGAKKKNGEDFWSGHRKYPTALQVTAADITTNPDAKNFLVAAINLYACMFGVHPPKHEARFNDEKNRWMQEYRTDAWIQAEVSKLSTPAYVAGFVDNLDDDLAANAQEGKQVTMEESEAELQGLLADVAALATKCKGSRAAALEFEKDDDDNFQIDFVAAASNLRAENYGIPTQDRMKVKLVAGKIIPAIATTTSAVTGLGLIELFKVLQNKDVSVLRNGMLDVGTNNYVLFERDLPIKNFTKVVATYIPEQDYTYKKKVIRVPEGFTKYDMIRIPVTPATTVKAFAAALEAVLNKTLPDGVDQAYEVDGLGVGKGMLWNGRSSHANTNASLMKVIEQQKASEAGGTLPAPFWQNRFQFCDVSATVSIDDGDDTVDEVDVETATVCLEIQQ

[3] = target: AMP-activated protein kinase, AMPK (Homo sapiens) (UniProt P54646+O43741+P54619+Q9UGJ0+Q9Y478+Q13131+Q9UGI9); assay: AMP-dependent Kinase enzyme assay. An in vitro enzyme assay that detects ADP turnover that is directly proportional to AMPK activity. This uses naive AMPK that is activated during the assay with MK-8722; format: functional; conditions: 30 µM
[4] = target: Sialic acid-binding Ig-like lectin 9 (Homo sapiens) (UniProt Q9Y336); assay: Hs-Siglec9 ALPHAscreen SOP 20170721; conditions: 10 µM
[5] = test system: Trypanosoma cruzi; assay: Trypanosoma cruzi phosphomannomutase and mannose-1-phosphate guanylyltransferase assay; format: functional; conditions: 10 µM
[6] = target: T2, Arginase-2, mitochondrial (Homo sapiens) (UniProt P78540); assay: in vitro enzyme assay to detect the production of urea directly proportional to the activity of Arginase II; format: functional; conditions: 33.3 µM; note: in the data most compounds retested in dose-response had high values
T2 sequence (whole entry): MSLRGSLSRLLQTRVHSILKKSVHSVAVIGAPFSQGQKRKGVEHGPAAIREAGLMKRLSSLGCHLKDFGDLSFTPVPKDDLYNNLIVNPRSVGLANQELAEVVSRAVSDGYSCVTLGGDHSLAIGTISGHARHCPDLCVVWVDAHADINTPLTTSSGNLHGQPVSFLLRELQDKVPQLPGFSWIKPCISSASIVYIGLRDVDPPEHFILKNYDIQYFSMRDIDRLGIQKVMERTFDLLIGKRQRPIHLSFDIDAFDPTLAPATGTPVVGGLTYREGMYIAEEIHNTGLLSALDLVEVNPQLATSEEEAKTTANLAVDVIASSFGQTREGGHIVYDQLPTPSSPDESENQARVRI

[7] = target: T3, Proteasome subunit beta (Trypanosoma cruzi) (UniProt O96673); assay: Trypanosoma cruzi proteasome chymotrypsin-like activity (TcProtChymo) assay.; note: in the data most compounds retested in dose-response had high values; format: functional; conditions: 9.37 µM
T3 sequence (whole entry): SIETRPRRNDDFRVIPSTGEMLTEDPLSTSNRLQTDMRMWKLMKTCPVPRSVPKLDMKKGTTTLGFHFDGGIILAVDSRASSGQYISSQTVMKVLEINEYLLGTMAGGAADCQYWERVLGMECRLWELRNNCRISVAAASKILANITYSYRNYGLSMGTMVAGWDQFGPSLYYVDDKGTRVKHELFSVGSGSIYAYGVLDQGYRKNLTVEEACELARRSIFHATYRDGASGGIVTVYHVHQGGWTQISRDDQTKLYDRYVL

[8] = species: Homo sapiens; assay: To identify inhibition of the IFN signalling (Jak-Stat) pathway via expression of an eGFP reporter gene under the control of an IFN-stimulated response element (ISRE) containing MxA promoter.; format: functional; conditions: 30 µM
[9] = target: T4, Tyrosyl-tRNA synthetase, putative (Trypanosoma cruzi (strain CL Brener)) (UniProt Q4DSP6); assay: Trypanosoma cruzi tyrosyl tRNA synthetase (TcYRS) _High Tyrosine SOP; format: functional; conditions: 30 µM; note: in the data most compounds retested in dose-response had high values
T4 sequence (whole entry): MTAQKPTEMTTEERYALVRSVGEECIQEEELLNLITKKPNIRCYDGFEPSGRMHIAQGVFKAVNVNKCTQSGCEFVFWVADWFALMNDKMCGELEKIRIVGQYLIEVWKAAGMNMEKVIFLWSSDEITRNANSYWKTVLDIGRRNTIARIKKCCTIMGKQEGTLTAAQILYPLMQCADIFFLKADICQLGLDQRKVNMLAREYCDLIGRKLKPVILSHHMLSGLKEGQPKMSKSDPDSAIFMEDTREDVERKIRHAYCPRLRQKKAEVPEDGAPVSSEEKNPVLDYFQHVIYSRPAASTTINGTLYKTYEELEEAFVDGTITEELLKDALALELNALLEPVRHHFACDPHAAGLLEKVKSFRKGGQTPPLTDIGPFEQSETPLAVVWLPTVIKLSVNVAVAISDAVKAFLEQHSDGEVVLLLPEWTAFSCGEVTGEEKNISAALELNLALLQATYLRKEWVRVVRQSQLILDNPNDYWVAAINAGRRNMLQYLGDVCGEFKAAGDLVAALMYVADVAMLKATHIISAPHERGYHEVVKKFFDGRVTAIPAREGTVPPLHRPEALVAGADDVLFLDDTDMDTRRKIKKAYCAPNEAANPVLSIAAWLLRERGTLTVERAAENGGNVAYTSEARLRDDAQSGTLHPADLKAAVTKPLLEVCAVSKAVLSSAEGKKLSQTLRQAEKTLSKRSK

[10] = target: T4, Tyrosyl-tRNA synthetase, putative (Trypanosoma cruzi (strain CL Brener)); assay: Trypanosoma cruzi tyrosyl tRNA synthetase (TcYRS) SOP; format: functional; conditions: 30 µM
[11] = target: Chromo domain-containing protein 1 (Saccharomyces cerevisiae (strain ATCC 204508 / S288c) (Baker's yeast)) (UniProt P32657); assay: ScCHD-1 Enzyme Inhibition Assay; format: functional; conditions: 30 µM; note: in the data most compounds retested in dose-response had high values
Chain of Chromo domain-containing protein 1 (Saccharomyces cerevisiae (strain ATCC 204508 / S288c) (Baker's yeast)) (P32657 whole entry, the tested form may be a part): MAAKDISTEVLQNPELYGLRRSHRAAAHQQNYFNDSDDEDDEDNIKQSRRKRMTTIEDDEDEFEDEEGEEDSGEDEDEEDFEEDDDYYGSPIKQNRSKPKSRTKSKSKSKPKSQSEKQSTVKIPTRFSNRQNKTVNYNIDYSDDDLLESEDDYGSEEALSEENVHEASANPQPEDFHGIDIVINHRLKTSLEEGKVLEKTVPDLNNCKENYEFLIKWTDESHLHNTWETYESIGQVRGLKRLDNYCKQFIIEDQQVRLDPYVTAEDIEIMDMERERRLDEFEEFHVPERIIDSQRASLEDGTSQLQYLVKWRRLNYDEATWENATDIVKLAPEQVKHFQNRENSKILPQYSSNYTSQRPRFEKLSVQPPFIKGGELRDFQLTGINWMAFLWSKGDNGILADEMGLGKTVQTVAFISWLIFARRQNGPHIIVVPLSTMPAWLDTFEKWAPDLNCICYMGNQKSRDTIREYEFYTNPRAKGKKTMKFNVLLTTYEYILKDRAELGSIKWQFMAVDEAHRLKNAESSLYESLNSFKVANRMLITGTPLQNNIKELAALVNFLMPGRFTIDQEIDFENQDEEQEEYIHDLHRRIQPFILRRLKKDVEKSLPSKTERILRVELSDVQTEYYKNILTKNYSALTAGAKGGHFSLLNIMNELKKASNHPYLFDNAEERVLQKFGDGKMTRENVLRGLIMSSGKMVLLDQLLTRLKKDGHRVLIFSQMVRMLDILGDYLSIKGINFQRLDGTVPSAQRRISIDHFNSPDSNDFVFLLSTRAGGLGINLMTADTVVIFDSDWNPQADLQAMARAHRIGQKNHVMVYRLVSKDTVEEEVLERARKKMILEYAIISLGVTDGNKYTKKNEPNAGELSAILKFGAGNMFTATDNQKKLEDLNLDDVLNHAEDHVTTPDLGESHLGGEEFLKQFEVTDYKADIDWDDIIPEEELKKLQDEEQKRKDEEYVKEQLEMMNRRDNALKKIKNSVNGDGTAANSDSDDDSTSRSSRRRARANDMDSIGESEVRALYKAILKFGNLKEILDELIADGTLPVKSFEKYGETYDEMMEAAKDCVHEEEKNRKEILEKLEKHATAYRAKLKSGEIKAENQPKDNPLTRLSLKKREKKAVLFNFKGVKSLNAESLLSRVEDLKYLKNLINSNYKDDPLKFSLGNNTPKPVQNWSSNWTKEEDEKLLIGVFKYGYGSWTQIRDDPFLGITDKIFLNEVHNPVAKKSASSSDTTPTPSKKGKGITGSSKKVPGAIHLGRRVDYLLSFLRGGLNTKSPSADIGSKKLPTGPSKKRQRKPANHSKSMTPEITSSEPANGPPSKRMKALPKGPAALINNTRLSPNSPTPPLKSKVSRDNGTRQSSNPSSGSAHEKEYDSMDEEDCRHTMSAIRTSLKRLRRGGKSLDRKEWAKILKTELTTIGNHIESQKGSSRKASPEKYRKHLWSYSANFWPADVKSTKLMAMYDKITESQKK

Chain of Protein translocase subunit SecA (Escherichia coli (strain K12)) (P10408 whole entry): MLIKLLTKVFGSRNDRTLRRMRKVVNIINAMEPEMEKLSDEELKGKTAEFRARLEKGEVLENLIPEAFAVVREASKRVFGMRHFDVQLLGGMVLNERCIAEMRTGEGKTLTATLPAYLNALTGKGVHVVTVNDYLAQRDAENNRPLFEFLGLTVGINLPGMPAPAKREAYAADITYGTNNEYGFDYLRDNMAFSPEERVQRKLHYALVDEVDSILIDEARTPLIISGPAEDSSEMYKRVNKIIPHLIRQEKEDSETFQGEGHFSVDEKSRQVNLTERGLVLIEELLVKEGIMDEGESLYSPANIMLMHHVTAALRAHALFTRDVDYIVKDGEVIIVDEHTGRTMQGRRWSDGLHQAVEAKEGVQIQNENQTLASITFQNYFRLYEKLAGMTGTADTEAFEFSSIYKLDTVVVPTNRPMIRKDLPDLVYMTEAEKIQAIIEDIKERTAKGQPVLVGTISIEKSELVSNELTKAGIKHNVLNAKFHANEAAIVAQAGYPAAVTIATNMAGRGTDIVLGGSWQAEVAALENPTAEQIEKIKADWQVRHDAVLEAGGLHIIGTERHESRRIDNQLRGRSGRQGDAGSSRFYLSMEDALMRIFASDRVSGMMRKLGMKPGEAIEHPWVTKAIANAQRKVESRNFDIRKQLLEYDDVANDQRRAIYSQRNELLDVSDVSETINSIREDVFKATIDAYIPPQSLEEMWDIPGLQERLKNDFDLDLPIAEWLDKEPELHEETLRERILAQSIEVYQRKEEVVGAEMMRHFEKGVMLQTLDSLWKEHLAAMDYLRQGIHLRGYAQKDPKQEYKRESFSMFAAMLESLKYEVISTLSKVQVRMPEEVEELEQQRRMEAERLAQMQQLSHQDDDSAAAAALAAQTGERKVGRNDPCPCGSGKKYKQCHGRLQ
Chain of Sialic acid-binding Ig-like lectin 9 (Homo sapiens) (Q9Y336 whole entry): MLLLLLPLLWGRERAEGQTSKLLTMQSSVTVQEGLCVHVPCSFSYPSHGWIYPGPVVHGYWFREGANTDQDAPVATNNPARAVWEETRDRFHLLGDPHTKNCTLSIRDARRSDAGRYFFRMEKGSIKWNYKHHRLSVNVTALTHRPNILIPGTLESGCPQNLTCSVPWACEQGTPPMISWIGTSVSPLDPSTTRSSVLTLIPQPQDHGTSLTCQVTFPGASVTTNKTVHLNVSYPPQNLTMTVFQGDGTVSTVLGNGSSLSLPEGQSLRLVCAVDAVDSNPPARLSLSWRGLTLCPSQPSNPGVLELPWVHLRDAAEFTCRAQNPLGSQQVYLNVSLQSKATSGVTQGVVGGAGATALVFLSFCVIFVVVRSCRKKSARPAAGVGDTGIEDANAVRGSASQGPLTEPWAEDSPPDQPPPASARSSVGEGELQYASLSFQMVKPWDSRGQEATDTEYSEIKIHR

| Structure (SMILES) | Percent Effect [1] [%] | Percent Effect [2] [%] | Percent Effect [3] [%] | Percent Effect [4] [%] | Percent Effect [5] [%] | Percent Effect [6] [%] | Percent Effect [7] [%] | Percent Effect [8] [%] | Percent Effect [9] [%] | Percent Effect [10] [%] | Percent Effect [11] [%] |
| --- | --- | --- | --- | --- | --- | --- | --- | --- | --- | --- | --- |
| Cn1cc(CN2CC3(CCN(C(=O)c4cscn4)C3)C2)cn1 | -1.74 | 19.2 | -7.29 | 10.7 | 3.77 | -3.19 | 9.85 | 4.08 | 10.4 | 16.1 | -10.8 |
| CCn1cc2c(n1)CN(Cc1nccs1)CC2COCC1CC1 (configuration not stated) | -2.47 | 13.3 | 8.82 | 0.752 | -0.197 | 3.03 | 6.61 | 0.895 | 6.38 | 11.5 | -4.67 |
| CC(=O)NCC(=O)N1CCC2(CC1)CN(c1cccnc1)C(=O)CO2 | -1.82 | 13.5 | -3.23 | -10.1 | -3.42 | 2.87 | 26.2 | -0.0812 | -1.08 | 10.3 | 0.305 |
| COCCN(Cc1ccoc1)C(=O)c1cccnc1SC | -1.15 | 5.2 | 9.17 | 2.43 | -4.24 | 7.1 | 1.04 | 1.32 | 3.17 | 6.41 | -5.39 |
| Cc1ccc(N2CCCN(C(=O)CC3CCCO3)CC2)nn1 (configuration not stated) | -2.51 | 21.6 | -11.8 | 5.27 | 3.87 | -8.82 | 14.8 | 7.13 | -1.48 | 18.5 | -9.23 |
| Cc1ccc(NC2CCN(C(=O)c3ccsc3)CC2)nn1 | -9.11 | 10.4 | -1.87 | 1.46 | -6.37 | -1.07 | 5.57 | 30 | 6.8 | 9.76 | -2 |
| Cc1ccc(N2CCCC(NCc3ccsc3)C2)nn1 (configuration not stated) | 1.41 | 13.5 | -7.55 | 2.96 | -6.7 | 1.6 | 8.29 | 11 | 4.43 | 16.1 | -7.21 |
| CCc1nccn1C1CCCN(C(=O)CCCNc2ncccn2)C1 (configuration not stated) | -4.28 | 3.8 | 4.55 | 1.92 | -2.77 | 2.8 | 6 | 9.01 | 4.17 | 10.1 | -14.2 |
| O=C(c1cccc2cccnc12)N1CCCN(c2cccnn2)CC1 | -6.9 | 10.4 | -4.23 | 1.47 | 6.37 | 1.9 | 10.8 | 0.652 | 2.86 | 11.8 | -27.3 |
| CNS(=O)(=O)c1cccc(CNC(=O)c2c(C)oc(C)c2C)c1 | -3.91 | 19 | 6.49 | -6.49 | 3.79 | -1.07 | 18.4 | 7.61 | 2.08 | 15.2 | 53.2 |
| CCOCCn1c(=O)[nH]c2cc(C(=O)N(C)CCc3cn[nH]c3)ccc21 | 0.265 | 16.2 | 4.85 | 14.1 | 5.6 | 22.4 | 17.8 | 13 | 3.7 | 12.2 | -7.29 |
| CSCc1cccc(S(=O)(=O)NCCCO)c1 | -4.83 | 5.2 | 5.07 | 1.97 | -0.0983 | -20.7 | 3.33 | -20.6 | 5.38 | 11.1 | -2.83 |
| CC(C)c1nc2c(n1C)CCN(Cc1nc(-c3ccsc3)no1)C2 | -1.67 | -24.3 | -9.21 | 0.639 | 7.71 | -1.29 | 10.1 | 1.59 | 9.9 | 25.6 | -0.805 |
| Cc1nc(CNC(=O)NCC(O)c2ccc(F)c(F)c2)cs1 (configuration not stated) | -1.38 | 10.8 | 1.17 | -3.81 | 3.25 | -3.51 | 16.3 | 23.3 | 7.92 | 18.3 | -5.03 |
| CCNC(=O)CN1CCCN(C(=O)C2CCCc3[nH]ncc32)CC1 (configuration not stated) | -3.9 | 8.11 | -2.94 | 6.84 | 1.66 | 5.21 | 5.75 | -11.9 | 3.23 | 8.64 | -4.21 |
| CCOCCNc1nc(C2CCCC2)nc2c1cnn2C | -4.35 | 2.74 | 6.03 | -4.4 | 0.588 | 2.73 | 1.6 | 17.1 | 1.07 | 5 | 2.02 |
| COCC1CN(Cc2ccc(C)o2)Cc2ncn(CC3CC3)c21 (configuration not stated) | 0.368 | 5.2 | -2.46 | 5.95 | 6.79 | -6.9 | 3.99 | -10.6 | 1.07 | 1.24 | -7.38 |
| Cc1cc2c(=O)n3c(nc2s1)CCN(C(=O)c1ccncc1)CC3 | 0.412 | 1.35 | 20.6 | 7.55 | -4.74 | 3.02 | 9.98 | 0.756 | 2.15 | 6.49 | -4.17 |
| CC(C)CN1CCCn2nc(CNC(=O)CCCc3cn[nH]c3)cc2C1 | -4.55 | 2.67 | 1.75 | 9.18 | 6.91 | -0.521 | 10.8 | 0.658 | 6.01 | 11.1 | -7.73 |
| Cc1nc(C)n(CC2CCCN(Cc3nc(C)c(C)o3)C2)n1 (configuration not stated) | -2.17 | 21.6 | -13.9 | -7.46 | 2.92 | -12.8 | 17.7 | 7.96 | 1.48 | 23.5 | -11 |
| CN(CC(=O)N(C)C1CCCCC1)C1CCc2ccccc21 (configuration not stated) | -3.95 | 7.89 | 6.4 | -4.14 | -7.14 | 3.45 | 7.35 | 15.2 | 2.45 | 9.76 | -6.2 |
| c1coc(CN2CCCC3(COCCN(Cc4c[nH]nn4)C3)C2)c1 (configuration not stated) | -3.44 | 8 | 2.62 | 8.5 | -0.193 | -23.1 | 10.9 | -4.99 | 7.29 | 10 | -7.03 |
